Out of some 350,000 compounds screened, about 31,000 (8.9%) were called active. Where a call stands in place of a potency, no number is given. Another 15% or so got no clear call; they are omitted. The sample holds actives, similar compounds and a random draw of the others, so the mix is not that of the screen. The call rests on the fitted dose curve; in most records, active means well fitted inhibition curve with a large enough effect; inconclusive means small, poorly fitted or top-dose-only effect; inactive means no such curve, though single readings can be large or run the other way.

The results in this text go back to PubChem BioAssay AID504332 (National Center for Advancing Translational Sciences (NCATS), 2011).
Potency means the concentration at half of the fitted maximal effect.

In this assay the target is Histone-lysine N-methyltransferase EHMT2 (Homo sapiens) (UniProt Q96KQ7). In words: qHTS Assay for Inhibitors of Histone Lysine Methyltransferase G9a. Further: nearly all actives have a fitted effect of over 75% in size. The settings on record: G9a H3K9 monomethylation, AlphaScreen, 2 h; series mostly up to 59 µM. An outline of the steps: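 AlphaScreen read-out: biotin-H3K9 peptide (500 nM) methylation by 20 nM enzyme with 20 uM SAM, 2 h at room temperature after 15 min compound preincubation; anti-monomethyl H3K9 antibody plus donor/acceptor beads, 10 min dark.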
Sequence of Histone-lysine N-methyltransferase EHMT2 (Homo sapiens) (Q96KQ7 913-1193 limits assumed): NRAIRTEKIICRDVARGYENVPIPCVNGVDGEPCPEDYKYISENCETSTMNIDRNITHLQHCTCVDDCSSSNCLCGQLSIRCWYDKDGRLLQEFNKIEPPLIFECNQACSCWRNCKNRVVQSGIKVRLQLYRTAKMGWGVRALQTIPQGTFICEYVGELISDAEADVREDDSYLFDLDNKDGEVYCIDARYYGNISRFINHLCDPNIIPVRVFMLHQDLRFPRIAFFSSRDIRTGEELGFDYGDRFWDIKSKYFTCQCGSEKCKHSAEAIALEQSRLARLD
Take `COc1ccc(CSc2nc(N3CCOCC3)c3c(c2C#N)CC(C)(C)OC3)cc1`: the Potency entry was “inactive”. `Cc1cc(C(=O)N/N=C/c2ccc(N3CCOCC3)cc2)c(C)o1`: the activity, negative = inhibition was -36.2% [at 102 µM] (inactive). `Cc1cc(C(=O)COc2ccccc2[N+](=O)[O-])c(C)n1-c1cccc(S(=O)(=O)N2CCOCC2)c1`: the Potency entry was “inactive”. Regarding `COc1ccc(-n2ccn(CC(=O)Nc3ccc(C)c(C)c3)c(=O)c2=O)cc1OC`, the Potency entry was “inactive”. On the same count and under the same terms, the value for `COc1ccc(CSc2nnnn2-c2ccc(C(=O)O)cc2)cc1` was “inactive”; that for `COc1ccc(/C=C/C(=O)c2cc(Br)ccc(=O)c2O)cc1` was 10 µM (active); that for `CCN(CC)c1ccc2c(Nc3ccccc3)c(C=O)c(=O)oc2c1` was “inactive”. Still for that read-out and setting: next, `CC(C)c1ccc(NC(=O)NC2CCCCC2)cc1`: “inactive”; `COc1ccc(-c2nc(CS(=O)CC(=O)NCc3ccccc3)c(C)o2)cc1OC` (stereo unspecified): “inactive”.

For the compound `Cc1ccc(C)n1C(Cc1ccccc1)C(=O)O` (stereo unspecified), the Potency is 35.5 µM (active). On to `CC(=O)c1ccc(S(=O)(=O)NCCC(=O)N2CCN(c3ccccn3)CC2)cc1`, for which the activity, negative = inhibition is -0.0681% [at 12.7 µM] (inactive). Take `C#CCOCCOCCOCCNc1nc(N2CCN(C(=O)CCCCCCCCCCNC(=O)[C@H](CCCCN)n3cc(C)nn3)CC2)nc(N2CCN(C(=O)CCCCCCCCCCNC(=O)[C@H](CO)n3cc(CCCSC)nn3)CC2)n1`: the activity, negative = inhibition was -8.81% [at 2.33 µM] (inactive). Consider `COc1ccc(CNC(=O)C(Cc2ccccc2)n2cccc2)cc1` (stereo unspecified), for which the activity, negative = inhibition is -36.8% [at 102 µM] (inactive).

For the compound `Cc1ccc(C(c2nnnn2C(C)(C)C)N2CCc3ccccc3C2)cc1` (stereo unspecified), the Potency result was “inactive”.

Consider `Cc1nn2c(=O)cc(COC(=O)c3cccc(NC(=O)COc4ccccc4Cl)c3)nc2s1`, for which the Potency result was “inactive”.

On to `Cc1ccc(C)c(Cn2c(=O)n(CCC(=O)NCc3ccc4c(c3)OCO4)c(=O)c3sccc32)c1`, for which the Potency entry was “inactive”.

For `COc1ccccc1N1CCN(CC(=O)NC(=O)NCc2ccco2)CC1`, the Potency entry is “inactive”. Turning to `Cc1ccc2nc(COc3cccc(NC(=O)Nc4ccc(C)c(Cl)c4)c3)cc(=O)n2c1`, the Potency entry was “inactive”. Take `COc1ccc([C@H]2CC(=O)C=C(/C=C/c3ccccc3)C2)cc1`: the activity, negative = inhibition was -12.4% [at 2.33 µM] (inactive). Consider `Cc1c(C(=O)N(C)C)sc2c1c(=O)n(-c1ccc(F)cc1)c(=O)n2CC(=O)N(C)c1ccccc1`, for which the Potency entry is “inactive”. On the same count and under the same terms, the value for `O=[N+]([O-])c1ccc(N2CCSCC2)cc1O` was “inactive”; that for `CCC(NC(=O)C1CCCC1)c1ccc(C)cc1` (stereo unspecified) was “inactive”. Consider `Cc1cc(N2CCOCC2)nc2ccc(NC(=S)N3CCN(Cc4ccccc4)CC3)cc12`, for which the Potency is 50.1 µM (active). As to `COc1ccc(NC(=O)CSc2ncnc3[nH]ncc23)cc1`, the Potency entry was “inactive”.

`CCCNC(=O)C(CC)n1nc(CC)n2c(cc3oc(C)cc32)c1=O` (stereo unspecified): the Potency result is “inactive”. As to `COc1ccccc1OCc1nc2ccccc2s1`, the activity, negative = inhibition was 17.1% [at 12.7 µM] (inactive). With `CCCC(=O)Nc1cc(C(=O)NCc2ccc(OC)cc2)ccc1S(=O)(=O)c1ccc(Cl)cc1`, the Potency result was “inactive”. As to `C[n+]1cc(-c2ccccc2)oc1-c1ccccc1`, the Potency is 50.1 µM (active). The same measure, in the same setting: next, `CCc1nn(CC(=O)Nc2cc(C)cc(C)c2)c(=O)c2cc3sccc3n12`: “inactive”. On the same count and under the same terms, next, `CN(C)c1ccc(/C=C2\NC(=S)N(Cc3ccccc3)C2=O)cc1`: “inactive”; `Cc1ccc(NC(=O)CSc2nnc3[nH]c(=O)cc(C)n23)cc1Cl`: “inactive”. On to `CC(C)(O)c1ccccc1CC[C@H](SCC1(CC(=O)O)CC1)c1cccc(/C=C/c2ccc3ccc(Cl)cc3n2)c1`, for which the activity, negative = inhibition was 1.82% [at 12.7 µM] (inactive).

In the case of `COc1ccccc1NC(=O)CC(NCCN(C)C)C(=O)O` (stereo unspecified), the activity, negative = inhibition was 17.5% [at 102 µM] (inactive). For `Cc1ccc(NC(=O)c2sc3nc(N)c(C#N)cc3c2N)cc1`, the Potency was 7.94 µM (active).

In the case of `O=C(N/N=C/c1ccc2c(c1)OCO2)c1ccc(Cn2cc([N+](=O)[O-])cn2)o1`, the Potency result was “inactive”. Regarding `CCOc1ccc(NC(=O)c2ccc(NC(=O)COC(=O)c3ccc(NC(=O)CC#N)cc3)cc2)cc1`, the activity, negative = inhibition is 12.7% [at 2.33 µM] (inactive). As to `CCS(=O)(=O)N1Cc2ccccc2CC1C(=O)Nc1ccc(OC)cc1OC` (stereo unspecified), the Potency result was “inactive”. For the compound `COc1ccccc1N1CCN(C(=O)c2cc(-c3ccc(Cl)c(Cl)c3)on2)CC1`, the Potency result was “inactive”. In the case of `O=C1CSC(=S)N1/N=C/c1ccc(O)c([N+](=O)[O-])c1`, the Potency is 14.1 µM (active). Turning to `CC1(C)Cc2c(C#N)c(SCc3nc4ccccc4[nH]3)nc(N3CCOCC3)c2CO1`, the Potency was 39.8 µM (active). In the case of `O=C(N/N=C\c1cccnc1)c1cc(-c2ccccc2)nc2c(Cl)cccc12`, the activity, negative = inhibition was 8.22% [at 102 µM] (inactive). Still for that read-out and setting: next, `CCCCN(C(=O)C1CCC1)c1c(N)n(Cc2ccccc2)c(=O)[nH]c1=O`: -8.06% [at 12.7 µM] (inactive). Consider `CC(Sc1nnc(C2CC2)n1C1CC1)C(=O)Nc1ccc(C(N)=O)cc1` (stereo unspecified), for which the activity, negative = inhibition was -5.65% [at 2.33 µM] (inactive). Consider `Cc1ccc(S(=O)(=O)NCC(=O)OCC(=O)N2CCc3ccccc32)cc1`, for which the Potency result was “inactive”. As for `O=C(c1cc(COc2ccc(F)cc2F)on1)N1CCOCC1`, the Potency entry is “inactive”. For the compound `O=C(Cn1cc(SCc2cccc(Cl)c2)c2ccccc21)N1CCCCC1`, the Potency result was “inactive”. As for `COc1ccc(/C=C2\SC(=O)N(CCC(=O)NCCCn3ccnc3)C2=O)cc1`, the Potency entry is “inactive”. Same read-out and setting: the value for `CS/C(=C\C(=O)c1ccco1)Nc1ccccc1Cl` was 50.1 µM (active); that for `COc1ccc(Cl)cc1NC(=O)CCC(=O)c1ccc(C)cc1` was “inactive”. Same read-out and setting: the value for `CCn1c(SCC(=O)NCc2ccco2)nnc1-c1ccc(N)cc1` was “inactive”; that for `Cc1onc(-c2c(F)cccc2Cl)c1C(=O)N(C)CC(=O)Nc1cccc(F)c1` was “inactive”.

Turning to `CC1CN(c2cc(=O)n(Cc3ccc(F)cc3)c(=O)[nH]2)CC(C)O1` (stereo unspecified), the Potency entry was “inactive”. For the compound `CCOc1ccccc1CNC(=O)C1CCCN(S(=O)(=O)c2ccc3c(ccn3C)c2)C1` (stereo unspecified), the Potency result is “inactive”.

Consider `O=C(CCS(=O)(=O)c1cc(Br)cc2c1N(C(=O)C1CC1)CC2)Nc1ccc(C(F)(F)F)cc1`, for which the Potency result was “inactive”. As for `Cc1nnc(SCC(=O)Nn2cnnc2)s1`, the Potency entry is “inactive”. For `O=C(CSc1nc2[nH]ncc2c(=O)n1-c1ccccc1)N1CCCc2ccccc21`, the Potency is 8.91 µM (active). For `Cc1cc(/C=C2/SC(=O)N(CC(=O)N3CCCC3)C2=O)c(C)n1C`, the Potency is 50.1 µM (active). Regarding `CCCn1c(SCC(=O)c2ccc3c(c2)OCCO3)nnc1C(C)C`, the Potency was 44.7 µM (active). Turning to `O=C(NCc1ccccc1)C(c1ccco1)N(C(=O)c1csnn1)c1ccccc1F` (stereo unspecified), the Potency entry is “inactive”. With `Cc1nn(-c2ccc(F)cc2)c(-n2cccc2)c1C(=O)N1CCN(c2ccccc2)CC1`, the Potency entry was “inactive”. For `CC1(c2ccc(Cl)cc2Cl)NC(=O)N(CC(=O)Nc2cccnc2Cl)C1=O` (stereo unspecified), the Potency entry is “inactive”. With `O=C(Nc1ccccc1)N1CCN(Cc2ccccc2)CC1`, the Potency was 2 µM (active). Turning to `COc1cccc(CNC(=O)C2CCC(CNS(=O)(=O)c3cccs3)CC2)c1` (stereo unspecified), the Potency entry was “inactive”.

For `O=C(CN1C(=O)CCC1=O)Nc1ccc(S(=O)(=O)N2CCOCC2)cc1`, the Potency entry is “inactive”. Same read-out and setting: the value for `CCOC(=O)N1CCN(Cc2nc3ccc([N+](=O)[O-])cc3c(=O)n2-c2cccc(OC)c2)CC1` was 39.8 µM (active). For `CC(=O)c1ccc(NC(=O)Nc2ccc([N+](=O)[O-])cc2C)cc1`, the Potency entry is “inactive”. Still for that read-out and setting: the value for `CCc1nn(CC(=O)N2CCN(c3cccc(C(F)(F)F)c3)CC2)c(=O)c2cc3occc3n12` was “inactive”.

Regarding `CN1CCN(CC#CCC2(O)c3ccccc3-c3ccccc32)CC1`, the Potency is 35.5 µM (active).

On to `O=C(NC1CCCC1)c1cc(-c2ccccc2)on1`, for which the Potency entry is “inactive”. `CC(Sc1nn(-c2ccc(Cl)cc2)c(=S)s1)C(=O)NCC1CCCO1` (stereo unspecified): the Potency result is “inactive”.

As for `COc1ccc(N2CCN(C(=O)CCc3nc(-c4ccc(C)cc4)no3)CC2)cc1`, the Potency was 31.6 µM (active).

In the case of `CCOC(=O)c1ccc(N2C(=O)c3n[nH]c(-c4ccco4)c3C2c2ccc(O)cc2)cc1` (stereo unspecified), the Potency is 17.8 µM (active). Turning to `O=C(CN1CCN(C(=O)c2cccc(F)c2)CC1)Nc1ccccc1F`, the Potency is 56.2 µM (active). In the case of `COc1cc(/C=N\Nc2nc(-c3cccs3)c(NC(C)=O)s2)ccc1O`, the Potency is 11.2 µM (active).

With `CCSc1ncc(Cl)c(C(=O)Nc2cc(C)ccc2C)n1`, the Potency entry was “inactive”. Regarding `CCN(CC)S(=O)(=O)c1ccc2c(c1)N(CC(=O)NCc1ccccc1)C(=O)CS2`, the Potency result was “inactive”. For `COc1ccc(CNC(=O)CS(=O)Cc2nc(-c3cccc(C)c3)oc2C)cc1` (stereo unspecified), the Potency entry is “inactive”. `Cn1c(=O)c2cn(-c3cccc4ccccc34)cc2n(C)c1=O`: the activity, negative = inhibition was 5.87% [at 2.33 µM] (inactive). For `Cc1cccc2nc(-c3ccc(Cl)s3)c(Nc3ccc4c(c3)OCCO4)n12`, the Potency was 10 µM (active). Turning to `CC1CCCCN1S(=O)(=O)c1ccc(F)c(C(=O)Nc2ccccc2C(F)(F)F)c1` (stereo unspecified), the Potency result is “inactive”. On the same count and under the same terms, the value for `Cc1ccc(C(=O)NC(=S)Nc2ccc(N3CCOCC3)cc2)cc1` was 7.94 µM (active); that for `O=C(OCc1nc2ccccc2[nH]1)C1CCCCC1` was “inactive”.

Turning to `O=C(Cc1ccc(-n2c(=O)[nH]c3ccccc3c2=O)cc1)N1CCN(c2cccc(Cl)c2)CC1`, the activity, negative = inhibition was -10.6% [at 12.7 µM] (inactive). For the compound `Cc1cccc(OCC(=O)NCCCNC(=O)c2ccccn2)c1`, the Potency entry is “inactive”.

In the case of `CC(=O)Nc1ccc(NC(=O)CSc2nnc(COc3ccccc3C)n2CC2CCCO2)cc1` (stereo unspecified), the Potency result was “inactive”. With `Cc1ccc(NC(=O)CCCNC(=O)c2ccc(Cl)cc2)cc1S(=O)(=O)N1CCOCC1`, the Potency result was “inactive”. On the same count and under the same terms, the value for `COc1ccc(CNc2nc(-c3ccccc3)nn2C(=O)c2ccccc2OC)cc1` was “inactive”.

For `Nc1c(Cl)cc(-c2csc(N3CCCC3c3nc4cc(Cl)c(Cl)cc4n3CCOCCO)n2)cc1Cl` (stereo unspecified), the activity, negative = inhibition was 23.4% [at 102 µM] (inactive).

`CCCN(CCC)CCNC(=O)Cn1cnc2sc(C)c(S(=O)(=O)N3CCC(C)CC3)c2c1=O`: the Potency entry is “inactive”. In the case of `Cc1nnc2sc(-c3ccco3)nn12`, the Potency result was “inactive”. On to `Cc1cc(C)c(NC(=O)Cn2c(SCC(=O)NCc3ccccc3)nc3ccccc32)c(C)c1`, for which the Potency entry is “inactive”. For `Cc1ccc2nc(SCC(=O)N3CC(C)OC(C)C3)nc(=O)n2c1` (stereo unspecified), the Potency result was “inactive”.

For `Cc1ccc(N2C(=O)CC(Nc3cccc4ccccc34)C2=O)cc1` (stereo unspecified), the Potency was 14.1 µM (active).

For the compound `Cc1cn(C)c(CC(=O)NCc2ccccc2)c1C(=O)O`, the Potency entry is “inactive”.

Consider `CC(=O)Nc1ccc(OCC(=O)NCc2ccc(C)cc2)cc1`, for which the activity, negative = inhibition is -2.76% [at 102 µM] (inactive). For `O=C(N/N=C/c1cccc([N+](=O)[O-])c1)c1ccncc1`, the Potency entry is “inactive”. In the case of `CCN(CC)S(=O)(=O)c1ccc(N2CCOCC2)c(C(=O)O)c1`, the Potency entry is “inactive”. `COc1ccc(Cl)cc1CSc1ncn[nH]1`: the Potency entry is “inactive”. For the compound `O=C1NC(=O)C2C1C(c1ccc([N+](=O)[O-])cc1)=NN2Cc1ccccc1` (stereo unspecified), the Potency was 50.1 µM (active). Take `Fc1ccc(-c2ccc(-c3nn4c(-c5ccco5)nnc4s3)o2)cc1`: the Potency is 15.8 µM (active). As for `CCOc1ccc(NC(=O)c2nc(SCC)ncc2Cl)cc1`, the Potency result is “inactive”.
